This note sets out measurements from a collection of fitness landscapes (doi:10.1126/science.1257360).

B1: PhoQ; a variant is named by its letters at X, in order, P23837 (parent)
chain: MKKLLRLFFPLSLRVRFLLATAAVVLVLSLAYGMVALIGYSVSFDKTTFRLLRGESNLFYTLAKWENNKLHVELPENIDKQSPTMTLIYDENGQLLWAQRDVPWLMKMIQPDWLKSNGFHEIEADVNDTSLLLSGDHSIQQQLQEVREDDDDAEMTHSVAVNVYPATSRMPKLTIVVVDTIPVELKSSYMVWSWFIYVLSANLLLVIPLLWVAAWWSLRPIEALAKEVRELEEHNRELLNPATTRELTSLVRNLNRLLKSERERYDKYRTTLTDLTHSLKTPLXXLQXXLRSLRSEKMSVSDAEPVMLEQISRISQQIGYYLHRASMRGGTLLSRELHPVAPLLDNLTSALNKVYQRKGVNISLDISPEISFVGEQNDFVEVMGNVLDNACKYCLEFVEISARQTDEHLYIVVEDDGPGIPLSKREVIFDRGQRVDTLRPGQGVGLAVAREITEQYEGKIVAGESMLGGARMEVIFGRQHSAPKDE

Over roughly 140,000 sequences, “enrichment ratio after two sorts for PhoP signalling” has its median near 0; the highest 2% begin near 11. The entries come from a sample that favours the highest values as a whole.

Variants of B1 are the subject of this assay. Briefly: enrichment ratio after two sorts for PhoP signalling (ratio (wild type AVST 3.29)); higher = more functional. The following applies: with PhoP (E. coli).
Consider CLFS, for which the enrichment ratio was at most 0.25.
For WHNW the value was at most 0.25.
As to WMSA, the enrichment ratio was at most 0.25.
For HCSR the value was at most 0.25.
For TYDS the value was at most 0.25; for MLEL, at most 0.25.
For MVYD the value was at most 0.25; for MVYI, at most 0.25; for MVPA, at most 0.25.
MVNL: the enrichment ratio was at most 0.25.
For MVAV the value was 11.4; for MVWN, 13.3.
With MVYK the figure was 17.6; with MVPY, at most 0.25.
With MVIV the figure was at most 0.25; with MVAN, 15.8.
Regarding GVAN, the enrichment ratio was at most 0.25.
Regarding MVHV, the enrichment ratio was at most 0.25.
As for GDLC, the enrichment ratio was found to be 1.96.
For LWEG, the enrichment ratio was at most 0.25.
For RTKT the value was at most 0.25; for QLML, at most 0.25; for KICA, at most 0.25.
For the variant LLMY, the enrichment ratio was at most 0.25.
For FMIW the value was at most 0.25; for YMVF, at most 0.25.
With NLLC the figure was at most 0.25.
Regarding MVAG, the enrichment ratio came out at 12.7.
In the case of MVTG, the enrichment ratio was at most 0.25.
For MVMG the value was 1.65.
For LDKC the value was at most 0.25.
With PPTY the figure was at most 0.25; with TEGP, at most 0.25; with NESH, at most 0.25.
Take QEIH: the enrichment ratio is at most 0.25.
With TETH the figure was 10.3; with TEGH, 18.1.
For TEIH the value was 11.4; for TEYH, 20.6.
With VEIH the figure was at most 0.25; with TESH, 32.2.
For the variant HPYH, the enrichment ratio was at most 0.25.
For TEES the value was at most 0.25.
With HPGH the figure was at most 0.25; with DYRT, at most 0.25; with NIFH, at most 0.25.
In the case of YEYG, the enrichment ratio is at most 0.25.
For TSWM the value was 16.2; for MMGM, 1.99.
With KSGM the figure was at most 0.25; with MMTM, 10.9; with TSAM, 13.8.
As to MMWM, the enrichment ratio was at most 0.25.
With TSTM the figure was 25.6.
With TSGM the figure was 19.2.
For NSAM the value was at most 0.25; for KSWM, at most 0.25.
For KSAM, the enrichment ratio was at most 0.25.
With NVTM the figure was at most 0.25; with HFPI, at most 0.25.
With TFKM, the enrichment ratio was at most 0.25.
For INVC the value was at most 0.25; for KVGI, at most 0.25.
Consider GLDQ, for which the enrichment ratio is at most 0.25.
With DESQ the figure was at most 0.25; with RFAC, at most 0.25.
For STMF, the enrichment ratio was found to be 11.1.
With STGF the figure was 11.4; with SQGF, 0.381.
For KYGF the value was at most 0.25; for STHF, at most 0.25; for SRGF, 0.392.
With SEMF the figure was 20.6.
In the case of KYMF, the enrichment ratio was at most 0.25.
With SEGF the figure was 12.8; with MQAN, 2.41.
For VFHF the value was at most 0.25; for QYTY, at most 0.25.
With GGWG the figure was at most 0.25; with IALA, at most 0.25; with AVFF, at most 0.25.
In the case of YVCH, the enrichment ratio turned out to be 0.383.
With GERH the figure was at most 0.25.
For DKRH the value was at most 0.25; for SRLM, 8.53; for SILM, 0.906.
With GMLM the figure was 1.25; with GTLM, 14.5; with GALM, 12.1.
As for SNLM, the enrichment ratio came to 12.
With LTLM the figure was 2.03; with HILM, at most 0.25.
For SLLM the value was 6.84; for SELM, 15.6; for GYLM, at most 0.25.
With SFLM the figure was 4.5; with SPGC, at most 0.25.
On to GWTC, for which the enrichment ratio is at most 0.25.
With WFGV the figure was at most 0.25.
For IFGQ the value was at most 0.25; for VSCI, 7.51; for VLVC, at most 0.25.
Consider SCAA, for which the enrichment ratio stood at 5.68.
PIFW: the enrichment ratio was found to be 1.39.
With LQRE the figure was at most 0.25; with NQHW, at most 0.25; with ITLM, 8.61.
With IILM the figure was 0.265; with VCLM, 4.34; with QCLM, at most 0.25.
With KQLM the figure was at most 0.25.
For YTLM, the enrichment ratio turned out to be 9.3.
For the variant SALM, the enrichment ratio is 12.7.
With TTLM the figure was 16.5; with ATLM, 21.4; with GCLM, 16.5.
For YLIN the value was at most 0.25.
Regarding MTRF, the enrichment ratio was at most 0.25.
For FHGK the value was at most 0.25.
With PTLY the figure was at most 0.25; with EFRH, at most 0.25; with APYT, at most 0.25.
For YSRL the value was at most 0.25; for LVSS, at most 0.25; for DSTR, at most 0.25.
For IRCW, the enrichment ratio is at most 0.25.
With TYHN the figure was at most 0.25; with GEDL, at most 0.25.
With GIPM, the enrichment ratio is at most 0.25.
Consider GNLM, for which the enrichment ratio amounted to 17.5.
With VNLM the figure was 22.6; with LNLM, at most 0.25.
On to GIYR, for which the enrichment ratio was at most 0.25.
For GILM the value was 15.7; for MCLM, 6.74; for VYLM, at most 0.25.
For GFLM, the enrichment ratio stood at 2.69.
With VFLM the figure was at most 0.25; with TNLM, 2.74; with MNLM, 15.1.
With AYGP the figure was at most 0.25; with WTPP, at most 0.25; with ECHD, at most 0.25.
With DMYC the figure was at most 0.25; with TAWF, 5.36.
For GYWP, the enrichment ratio is at most 0.25.
With GPLY the figure was at most 0.25; with MNIM, 12.3; with GKLA, at most 0.25.
For MTLM the value was 13.8.
As to GKLM, the enrichment ratio was found to be 12.5.
With MNPM the figure was at most 0.25; with SPLM, at most 0.25; with MPLM, at most 0.25.
With MMLM the figure was at most 0.25; with MNCK, at most 0.25; with STLM, 11.2.
With GKVM the figure was at most 0.25.
For WSKW, the enrichment ratio was at most 0.25.
With HRWY the figure was at most 0.25; with RRQK, at most 0.25.
For PAKQ the value was at most 0.25.
With VEYL the figure was at most 0.25; with MFKL, at most 0.25.
Turning to KGPS, the enrichment ratio is at most 0.25.
With KVQA the figure was at most 0.25; with SMTV, 11.4.
For SAMF the value was 14.8.
For KAMF the value was at most 0.25.
Regarding SVDV, the enrichment ratio was at most 0.25.
With NAMF the figure was at most 0.25; with SMDV, at most 0.25; with KFTV, at most 0.25.
Take SVTV: the enrichment ratio was determined as 11.3.
For KITV the value was at most 0.25; for SDTV, 13.5; for SYTV, 0.308.
Turning to SRTV, the enrichment ratio was at most 0.25.
Consider YFHI, for which the enrichment ratio is at most 0.25.
In the case of TFLR, the enrichment ratio was 0.372.
For GGFA the value was at most 0.25; for GQMI, at most 0.25.
With LTAP the figure was at most 0.25; with RPSV, at most 0.25; with WEGK, at most 0.25.
QYAI: the enrichment ratio is at most 0.25.
For SITV the value was 11.8; for SQMD, 17.4.
For KSTV the value was at most 0.25; for SPTV, at most 0.25; for QETV, at most 0.25.
With STMD the figure was 9.32; with SQGD, at most 0.25.
Take AKTV: the enrichment ratio stood at 5.31.
For KYTV the value was at most 0.25; for TETV, 17.9.
With TKTV the figure was 20; with NETV, 8.86; with RQLF, at most 0.25.
As to MHPM, the enrichment ratio was at most 0.25.
With IVSV the figure was at most 0.25; with LDYS, at most 0.25; with PIMI, at most 0.25.
With YPRI the figure was at most 0.25; with KIFY, at most 0.25; with NVTV, at most 0.25.
With WIAV the figure was at most 0.25; with MMTV, at most 0.25.
TSTV: the enrichment ratio stood at 26.5.
With SLTV the figure was 10.4; with STIS, 8.13.
For SETV the value was 14.9.
With SSTV the figure was 10.5; with KYAV, at most 0.25; with YTIV, 0.385.
Regarding STIV, the enrichment ratio was 11.9.
With SIAV the figure was 12.2; with GKTV, at most 0.25.
With KFQS the figure was at most 0.25; with SNDT, at most 0.25.
With RWGI the figure was at most 0.25; with EKED, at most 0.25; with VMLL, at most 0.25.
For GWEH, the enrichment ratio was at most 0.25.
With NLWG the figure was at most 0.25; with DHDD, at most 0.25; with KRSK, at most 0.25.
For APEA, the enrichment ratio is at most 0.25.
Regarding HQMW, the enrichment ratio was at most 0.25.
For SIWV the value was at most 0.25.
Consider SAMV, for which the enrichment ratio is 14.1.
With STMV the figure was 12.8.
With KAMA the figure was at most 0.25; with SAQV, 0.569.
With SIMV the figure was 13.6.
For the variant SAFA, the enrichment ratio is at most 0.25.
For SWMV the value was at most 0.25; for SAPV, 5.29; for SPMV, at most 0.25.
For SAMA the value was 12.3; for KYMV, at most 0.25.
With ILLG the figure was at most 0.25; with KTTK, at most 0.25; with TRRW, at most 0.25.
QYNE: the enrichment ratio was at most 0.25.
Regarding MVYP, the enrichment ratio was at most 0.25.
With NQPT the figure was at most 0.25; with QHTM, at most 0.25; with YDVW, at most 0.25.
For KTCA the value was at most 0.25; for PMGE, at most 0.25; for KQMV, at most 0.25.
For SQMV the value was 22.1.
In the case of SQMW, the enrichment ratio is at most 0.25.
For YHTC the value was at most 0.25; for AEWH, 22.3; for AEWS, 8.72.
With AECH the figure was 16.5; with AEIH, 60.7.
With AWCH, the enrichment ratio is at most 0.25.
For AHIH the value was at most 0.25; for AECC, 16.3.
In the case of AEFH, the enrichment ratio was determined as 1.2.
For AIWH the value was at most 0.25.
With AIIH the figure was 2.68; with ADCC, 4.94; with AECF, 2.16.
With MYMC the figure was at most 0.25; with KQLY, at most 0.25.
For MMRL, the enrichment ratio was at most 0.25.
With RHKQ the figure was at most 0.25; with HNLQ, at most 0.25; with IHWA, at most 0.25.
For AEMH the value was 36.8.
For AEGH the value was 12.9; for AEYH, at most 0.25.
Consider AEGP, for which the enrichment ratio was at most 0.25.
For AEQH, the enrichment ratio was at most 0.25.
For AEKH the value was at most 0.25; for EVPD, at most 0.25.
With EPIP the figure was at most 0.25; with YYMV, at most 0.25.
Turning to YTMV, the enrichment ratio came to 12.2.
For TGEV the value was 26.6; for TGMS, 12.8.
As to GGEV, the enrichment ratio is at most 0.25.
For PGMG the value was at most 0.25; for DEEV, at most 0.25; for QPMV, at most 0.25.
With NGMS the figure was at most 0.25.
For GGMS the value was 1.56; for NGMG, at most 0.25; for TGMG, 17.2.
On to PEIA, for which the enrichment ratio was at most 0.25.
In the case of HVSH, the enrichment ratio was at most 0.25.
For FEHR the value was at most 0.25; for ENVM, at most 0.25; for LMNE, at most 0.25.
With WNVD, the enrichment ratio was at most 0.25.
Take RCTL: the enrichment ratio is at most 0.25.
For RGMV, the enrichment ratio was at most 0.25.
For NGMV the value was 14.
With ICMW the figure was at most 0.25; with TGMV, 12.7.
With ICMV the figure was 13.2.
Consider NGMD, for which the enrichment ratio was at most 0.25.
With ICIV the figure was at most 0.25; with GGMV, 5.
For the variant NGIV, the enrichment ratio is at most 0.25.
